Data taken from the supplement of paper PMC10515830.
Where a name gives a salt, the structure may show the parent alone.

System: Danio rerio larvae (5 dpf)
Experiment: difference in combined optomotor response to red, green and blue moving lines vs DMSO (percentage points); higher = stronger optomotor response than DMSO
Conditions: 10 µM; exposure time 6 h
In short: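 Wild-type zebrafish larvae at 5 dpf were kept in 96-well plates and exposed for 6 h to 100 µL egg water holding library compound at a final concentration of 10 µM. From 3 h into exposure, the plates were held at 28.5 ℃ and photographed every 6 s through a 3-h programme of moving lines and 100 ms, 400Hz tones. Each behaviour was scored by Z-LaP Tracker, a DeepLabCut model, and averaged over 48 larvae per compound. Every value gives the compound mean minus the vehicle control mean, in percentage points.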

Compound	difference
Nc1ncnc2c1ncn2[C@@H]1O[C@H](CO)[C@@H](O)[C@H]1O [Adenosine]	5.99
S=c1nc[nH]c2nc[nH]c12 [6-Mercaptopurine (hydrate)]	1.98
Cn1nnc(-c2ccc(-c3ccc(N4C[C@H](COP(=O)(O)O)OC4=O)cc3F)cn2)n1 [Tedizolid Phosphate]	0.136
CC(=O)N(CC(O)CO)c1c(I)c(C(=O)NCC(O)CO)c(I)c(C(=O)NCC(O)CO)c1I (stereo unspecified) [Iohexol]	-0.849
O=C(O)CCc1nc(-c2ccccc2)c(-c2ccccc2)o1 [Oxaprozin]	-6.06
CC(C)(C)NC[C@H](O)COc1cccc2c1CCCC2=O [Levobunolol (hydrochloride)]	5.62
C#C[C@]1(O)CC[C@H]2[C@@H]3CCc4cc(O)ccc4[C@H]3CC[C@@]21C [Ethynyl Estradiol]	-17.5
CCN(CC)CC(=O)Nc1c(C)cccc1C [Lidocaine]	1.72
COc1cccc2c1C(=O)c1c(O)c3c(c(O)c1C2=O)C[C@@](O)(C(=O)CO)C[C@@H]3O[C@H]1C[C@H](N)[C@H](O)[C@H](C)O1 [Doxorubicin (hydrochloride)]	-4.42
CCCN(CCC)S(=O)(=O)c1ccc(C(=O)O)cc1 [Probenecid]	9.2
CCNC(=O)CCC/C=C\C[C@@H]1[C@@H](/C=C/[C@@H](O)CCc2ccccc2)[C@H](O)C[C@@H]1O [17-phenyl trinor Prostaglandin F2α ethyl amide]	7.13
